CtBP-E1A inh: CtBP/E1A binding inhibition; AlphaScreen GST-E1A/His-CtBP binding, 1536-well; active compounds read low; activity change, % (no concentration beside the values); 340,000 compounds, 0.49% hits; AID 651724; in the data active means activity change below about -65%; inconclusive means mostly about -30% to -63%
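Homogeneous bead-based format: GST-tagged E1A captured on glutathione donor beads, His-tagged CtBP on nickel acceptor beads; compounds precede bead addition by 2 h at 37 °C.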
PKM2 act: activators of human pyruvate kinase M2 | P14618 | purified PKM2, Kinase-Glo ATP luminescence, activation; response scale: 0% is enzyme alone, no compound | Potency, µM (titrated, usually from 57.5 µM), usual class: activators | 260,000 compounds, 0.34% hits | AID 1631; further: nearly all actives have a fitted effect of over 55% in size
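Purified hPK-M2 (>95%) run at intermediate activity with 0.1 mM ADP and 0.5 mM PEP in 50 mM imidazole pH 7.2, KCl, MgCl2; 1 h room temperature. ATP formed read by Kinase-Glo luminescence; normalized to uninhibited and no-enzyme controls.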
RORg inh: blocks mouse ROR gamma transcriptional activity; Drosophila S2 Gal4-RORgamma UAS-luciferase reporter, 20 h; P51450; 310,000 compounds, 5.4% hits; Potency, µM (titrated, usually from 53.6 µM), usual class: inhibitors; further: nearly all actives have a fitted effect of over 60% in size
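Stably transfected Drosophila Schneider cells are the test system, with ROR gamma fused to Gal4 and luciferase under UAS control; luminescence is read after 20 hr of 700 uM copper sulfate induction at ambient temperature.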
VP16 counter: Gal4-VP16 reporter inhibition counter-screen; Drosophila S2 Gal4-VP16 UAS-luciferase, luminescence, 20 h; Potency, µM (top dose mostly 53.6 µM), usual class: inhibitors; 310,000 compounds, 3.5% hits; AID 2546;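 further: Gal4-VP16 expression switched on by copper sulfate through the metallothionein promoter; nearly all actives have a fitted effect of over 50% in size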
Six1-Eya2 blk: inhibitors of human Six1/Eya2 interaction | activity change, % (concentration not given with the values) | AID 651725 | AlphaScreen GST-Six1/His-Eya2 binding, biochemical; active compounds read low | 360,000 compounds, 0.56% hits | Q15475+O00167; in the data active means activity change below about -65%; inconclusive means mostly about -30% to -63%
Target sequence (O00167 whole entry, looked up): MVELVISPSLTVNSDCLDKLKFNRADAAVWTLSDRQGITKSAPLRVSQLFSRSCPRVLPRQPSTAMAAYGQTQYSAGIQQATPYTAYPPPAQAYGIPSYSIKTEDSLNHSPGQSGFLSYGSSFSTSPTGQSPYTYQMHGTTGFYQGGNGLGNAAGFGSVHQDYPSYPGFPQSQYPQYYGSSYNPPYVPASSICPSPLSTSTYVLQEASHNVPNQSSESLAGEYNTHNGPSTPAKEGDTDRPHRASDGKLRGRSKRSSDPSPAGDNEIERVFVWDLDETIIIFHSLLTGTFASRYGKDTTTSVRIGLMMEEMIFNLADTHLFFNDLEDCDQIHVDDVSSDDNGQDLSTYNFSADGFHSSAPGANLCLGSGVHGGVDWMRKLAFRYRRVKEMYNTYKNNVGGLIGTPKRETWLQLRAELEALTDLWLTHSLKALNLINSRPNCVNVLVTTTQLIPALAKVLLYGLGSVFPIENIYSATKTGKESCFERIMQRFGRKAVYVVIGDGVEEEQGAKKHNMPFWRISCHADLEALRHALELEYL
Target sequence (Q15475 whole entry, looked up): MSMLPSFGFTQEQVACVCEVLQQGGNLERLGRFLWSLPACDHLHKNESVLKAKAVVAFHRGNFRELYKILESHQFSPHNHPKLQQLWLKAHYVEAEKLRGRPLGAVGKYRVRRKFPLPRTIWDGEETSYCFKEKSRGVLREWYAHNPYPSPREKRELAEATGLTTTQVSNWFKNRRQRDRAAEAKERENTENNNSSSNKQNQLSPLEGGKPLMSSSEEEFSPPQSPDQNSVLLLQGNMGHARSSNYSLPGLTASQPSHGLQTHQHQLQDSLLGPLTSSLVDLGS
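AlphaScreen with GST-Six1 and His-Eya2 (5X mix: 250 nM and 500 nM), glutathione donor and nickel acceptor beads; buffer 50 mM Tris pH 8.0, 300 mM NaCl, 1 mM TCEP; 1 h at 37 C in the dark.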
A number is an active result; . = inactive; ? = inconclusive; / = no result shown; ! = a repeat was not active; [ ] = dose if it differs, or a comment. A selection: hits, their analogues and other compounds. The true share with any hit is near 5.6%. Unless noted, the call rests on the fitted dose curve; in most records, active means well fitted curve in the direction sought with a large enough effect; inconclusive means small, poorly fitted or top-dose-only effect, or another doubt; inactive means no such curve, though single readings can be large; an effect the other way counts as inactive or inconclusive.

SMILES | CtBP-E1A inh | PKM2 act | RORg inh | VP16 counter | Six1-Eya2 blk
COc1ccccc1N=Nc1ccc(O)c2ncccc12 | / | / | 2.8µM | 3.2µM | -70
O=C(O)c1cccc(-n2cccc2/C=C2/NC(=O)N(c3ccc(Cl)cc3)C2=O)c1 | ? | ? | . | ? | -76
CN(C)c1ccc(/C=N/NC(=O)COc2ccccc2)cc1 | . | . | . | . | .
COc1ccc(S(=O)(=O)N2CCCCCC2)cc1C(=O)OCc1c(C)noc1C | . | . | .[10 µM] | . | .
NCc1csc(Nc2cc(Oc3ccccc3)ncn2)n1 | -77 | / | / | / | ?
O=S(=O)(c1ccc(Cl)c(NC(=S)N/N=C/c2c(F)cccc2F)c1)N1CCOCC1 | . | . | 2µM | 1.8µM | .
O=C(NCc1nnc2c(C(F)(F)F)cc(Cl)cn12)C1CCCC1 | . | . | . | . | .
COC(=O)c1ccc2nc(-c3ccc(C)cc3)c(Cc3cccc(Cl)c3)n2c1 | . | / | / | / | .
COc1ccccc1NC(=O)NC1(C(=O)N2CCC(C)CC2)CCCCC1 | . | . | . | . | .
CCN=C1NN=C(c2cc(C)n(CCc3ccccc3)c2C)CS1 | . | . | . | . | .
Cc1nn(-c2ccccc2)c2[nH]c(=O)c(CNc3ccc(N4CCOCC4)cc3)cc12 | -69 | . | . | . | -70
COc1c(C)cc(C(O)c2ncc(-c3ccc4ccccc4c3)[nH]2)cc1C (stereo not drawn) | . | / | / | / | .
O=C(NNC(=S)Nc1ccc(F)cc1)c1cccc([N+](=O)[O-])c1 | . | . | . | . | .
Cc1ccccc1OCC(=O)N/N=C/c1ccc([N+](=O)[O-])o1 | / | . | 2.51µM | 11.2µM | .
CCC1=NN(C(=O)c2cccc([N+](=O)[O-])c2)C(O)(c2ccc(C)cc2)C1 (stereo not drawn) | . | . | 5µM | 5.6µM | .
Cc1ccsc1C(=O)OCC(=O)N1CC(C)CC(C)C1 (stereo not drawn) | . | / | / | / | .
Cc1cc(C)nc(N/N=C/c2cn[nH]c2-c2ccc(F)cc2)n1 | . | . | ? | . | .
C=CCN(c1ccc(F)cc1)S(=O)(=O)c1cc(C(=O)OCC(=O)N(C)C2CCS(=O)(=O)C2)ccc1Cl (stereo not drawn) | . | . | . | . | .
O=C(O)c1cc(-c2ccc3ccccc3n2)nc2ccccc12 | . | / | 5µM | 11µM | .
O=C(NC(=S)N1CCN(Cc2ccc3c(c2)OCO3)CC1)c1cccc(Br)c1 | . | . | 0.562µM | 0.631µM | ?
Cc1cc(NC(=O)C(C)SCC(=O)N(C)CC(=O)Nc2ccc(Br)cc2C)no1 (stereo not drawn) | . | . | 12.6µM | 12.6µM | .
Cc1ccc(O)c(N=Cc2cc(Cc3ccccc3)cc([N+](=O)[O-])c2O)c1 | . | . | 12.6µM | .[10 µM] | .
CCc1ccc(S(=O)(=O)c2nnn3c2nc(NCCNC(C)=O)c2ccccc23)cc1 | . | 11µM | . | . | .
CCOc1ccccc1NC(=O)c1nnn(-c2ccc3c(c2)OCCO3)c1N | . | . | ? | . | .
C=CCOc1ccc(/C=N\NC(N)=S)cc1 | / | . | . | . | .
SMILES | CtBP-E1A inh | PKM2 act | RORg inh | VP16 counter | Six1-Eya2 blk
CSc1nc2ccccc2c(=O)n1C1CCOC(C)(C)C1 (stereo not drawn) | . | . | . | . | .
CCOC(=O)c1c(CSC(=N)N)n(-c2ccc(C)cc2)c2cc(Br)c(OC(C)=O)cc12 | . | . | ? | ? | .
FC(F)(F)c1cnc(C(c2ccccn2)c2ncn[nH]2)c(Cl)c1 (stereo not drawn) | ? | . | 11µM | . | -89
Cc1ccc2nc(-c3ccc4c(c3)OCCO4)cn2c1 | . | . | 0.398µM | 1.12µM | .
COc1cccc(CCNC(=O)CC2C(=O)NCCN2Cc2ccc(C)o2)c1 (stereo not drawn) | . | / | . | . | .
Cn1cccc1C(=O)Nc1nc(-c2ccccn2)cs1 | -89.1 | . | 1.58µM | 3.98µM | -85.5
CCn1c(C)c(CS(=O)(=O)c2ccccc2)[nH]c1=O | . | . | ? | ? | .
COc1ccc(N2CCC(CNC(=S)Nc3c(C)cc(C)cc3C)C2)cc1 (stereo not drawn) | . | . | 1.4µM | 7.1µM | ?
COC(=O)C(Cc1cccc(C)n1)(c1ccccc1)c1ccccc1 | . | / | . | . | .
CC(=O)Nc1cccc(-c2cnc(N)c(C(=O)c3cccnc3)n2)c1 | ? | / | / | / | .
COc1ccccc1CNC(=O)COC(=O)c1cnc(C)cn1 | . | / | / | / | .
O=C(CCN1C(=O)/C(=C\c2ccccc2)SC1=S)Nc1ccc(C(=O)O)cc1 | . | . | . | . | .
COc1ccc(C(=O)/C(=C\c2ccco2)N2C=CC=CC2=C(C#N)C#N)cc1 | . | . | 3.98µM | 3.55µM | .
COc1cc(C(=O)NNC(=O)c2cccn2C)cc(OC)c1OC | . | / | / | / | .
CC1CC(C)(C)NC(=S)N1CCCC(=O)Nc1ccc(Cl)cc1 (stereo not drawn) | . | / | 3.98µM | ? | .
CN(CCOc1ccccc1)C(=S)Nc1ccc(OC(F)F)cc1 | . | / | ? | . | .
O=C(NC(=S)N1CCCCCC1)c1ccc(Cl)cc1Cl | . | . | 0.355µM | 1µM | .
CC(=C/c1ccccc1)/C=N/n1c(C)n[nH]c1=S | / | .[11.5 µM] | 8.9µM | 6.3µM | .
COc1ccc(CNC(=S)Nc2cccc(C)c2C)cc1 | . | . | 2.5µM | 7.9µM | .
COC(=O)N/N=C/c1ccccc1OCc1ccccc1 | . | . | ? | . | .
COc1cccc2cc(/C(C)=N/Nc3nc(-c4cc(C)ccc4C)cs3)c(=O)oc12 | . | . | 0.794µM | . | .
O=C(Cc1ccsc1)Nc1ccccc1F | . | . | . | . | .
CN1c2ccccc2-c2nc3ccccc3n2C1c1ccccn1 (stereo not drawn) | . | . | 4µM | ? | .
O=C(CCNC(=O)c1ccc(Br)cc1)NCC1COc2ccccc2O1 (stereo not drawn) | . | . | . | . | .
CC(C)(C)OC(=O)N/N=C\c1ccc[nH]1 | . | . | . | . | .
SMILES | CtBP-E1A inh | PKM2 act | RORg inh | VP16 counter | Six1-Eya2 blk
O=C1C=C(c2cnc3ccccc3c2)C[C@@H](c2ccc3c(c2)OCO3)C1 | . | / | / | / | .
CC(=O)NC(CC(=O)NC(C)c1ccc(Cl)cc1Cl)c1ccccc1 (stereo not drawn) | . | . | . | . | .
O=C(Cc1csc(-c2ccccc2)n1)NCC(=O)Nc1ccc(F)c(F)c1F | . | / | / | / | .
Cc1ccc2sc(NC(=O)CSc3nc(C)cc(C)c3C#N)nc2c1 | . | . | 0.71µM | ? | .
CN(C)CCN(C)Cc1ccccc1Sc1cccc2ccccc12 | . | . | . | . | .
Oc1ccc(-c2csc(-c3cccnc3)n2)c(O)c1 | . | . | ? | . | .
N[C@H](CSSC[C@@H](N)C(=O)O)C(=O)O | / | / | . | . | /

Screening results: PubChem BioAssay, National Center for Advancing Translational Sciences (NCATS)
